Source: PubChem BioAssay AID1456 (Vanderbilt High Throughput Screening Facility, 2008)
In all, about 190,000 compounds went through this assay and about 4,100 (2.2%) were called active. Only a selection was taken, and actives are over-represented in it overall. Unmarked numbers belong to inactive results.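 The calls were made as follows: active = thallium flux slope and its plate-corrected score both differing from the plate sample mean at a set confidence after two filtering rounds, in either direction; inactive = the rest.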

Each molecule was assayed against Solute carrier family 12 member 5 (Homo sapiens) (UniProt Q9H2X9) (assay: KCC2 cotransporter modulators, thallium flux, primary screen, cell-based, HEK293 KCC2, FluoZin-2 fluorescence, MLSMR (AID 1456;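 as to B-score of Tl+ flux slope (higher = more flux/activation; lower = inhibition): slope of fluorescence scaled to starting intensity during 10 to 20 s after thallium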)). Settings: KCC2 cells, thallium flux FluoZin-2 fluorescence; at 10 µM.
Chain of Solute carrier family 12 member 5 (Homo sapiens) (Q9H2X9 whole entry, looked up): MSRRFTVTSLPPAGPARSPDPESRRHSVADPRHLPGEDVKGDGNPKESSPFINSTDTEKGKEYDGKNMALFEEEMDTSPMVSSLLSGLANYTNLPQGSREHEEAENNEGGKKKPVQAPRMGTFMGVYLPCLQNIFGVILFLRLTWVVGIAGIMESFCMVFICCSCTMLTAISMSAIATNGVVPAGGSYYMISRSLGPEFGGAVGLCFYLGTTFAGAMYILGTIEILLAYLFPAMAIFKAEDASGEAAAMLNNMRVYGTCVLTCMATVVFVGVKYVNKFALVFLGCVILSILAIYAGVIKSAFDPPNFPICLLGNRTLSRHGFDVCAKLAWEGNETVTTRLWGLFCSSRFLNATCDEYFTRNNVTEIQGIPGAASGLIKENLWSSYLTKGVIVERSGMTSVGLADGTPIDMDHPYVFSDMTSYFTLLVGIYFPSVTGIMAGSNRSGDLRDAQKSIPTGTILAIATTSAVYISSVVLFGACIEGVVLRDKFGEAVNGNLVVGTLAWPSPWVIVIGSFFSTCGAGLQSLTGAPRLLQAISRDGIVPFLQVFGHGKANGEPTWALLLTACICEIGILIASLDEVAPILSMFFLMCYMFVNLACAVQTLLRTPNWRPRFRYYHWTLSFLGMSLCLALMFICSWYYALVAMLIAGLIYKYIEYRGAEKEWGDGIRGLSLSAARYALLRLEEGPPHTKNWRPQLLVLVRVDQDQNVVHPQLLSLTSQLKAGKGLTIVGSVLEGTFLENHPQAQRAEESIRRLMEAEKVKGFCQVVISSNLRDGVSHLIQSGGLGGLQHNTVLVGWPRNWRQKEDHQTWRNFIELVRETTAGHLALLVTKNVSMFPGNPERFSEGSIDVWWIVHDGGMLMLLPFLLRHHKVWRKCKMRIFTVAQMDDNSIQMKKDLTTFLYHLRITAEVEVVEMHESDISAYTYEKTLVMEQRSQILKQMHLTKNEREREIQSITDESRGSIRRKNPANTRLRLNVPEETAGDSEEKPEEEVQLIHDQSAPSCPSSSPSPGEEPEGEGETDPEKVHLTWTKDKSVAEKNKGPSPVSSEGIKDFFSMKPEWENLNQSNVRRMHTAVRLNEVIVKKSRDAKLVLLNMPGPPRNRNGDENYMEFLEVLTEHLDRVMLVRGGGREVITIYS

In order of rising B-score of Tl+ flux slope (higher = more flux/activation; lower = inhibition):
1. Cc1ccc(-c2csc(NNC(=O)c3ccccc3)n2)cc1  -5.47
2. Oc1ccc(-c2nnc(Nc3ccccc3)c3ccccc23)cc1  -3.93
3. O=C1c2cccc3c([N+](=O)[O-])ccc(c23)C(=O)N1CC1CCCO1 (stereo not drawn)  -3.38
4. O=C(c1cc(-c2cccc(O)c2)on1)N1CCc2ccccc2C1  -2.87
5. CN(Cc1nc(-c2cnccn2)no1)Cc1n[nH]c2c1CCCCC2  -2.53
6. O=C(CSc1nnc(-c2cccs2)n1Cc1ccco1)c1ccc2c(c1)OCO2  -2.4
7. Cn1c(CC2Sc3ccccc3NC2=O)nnc1SCC(=O)c1ccc(Cl)cc1 (stereo not drawn)  -2.19
8. O=C(CN1CCN(Cc2ccccc2)CC1)NC(c1ccccc1)c1ccccc1  -2.1
9. CCOC(=O)C1=C(C)NC(=O)N(C(C)=O)C1c1ccc(Cl)cc1 (stereo not drawn)  -1.98
10. CC(CC(=O)Nc1cc(C(F)(F)F)ccc1Cl)c1ccccc1 (stereo not drawn)  -1.96
11. S=c1[nH]nc(NCCc2ccccc2)s1  -1.55
12. CC(C)OP(=O)(OC(C)C)C(Nc1ccccc1)c1cccc([N+](=O)[O-])c1 (stereo not drawn)  -1.5
13. Cc1nc(Cl)c(C#N)c2c1CCCC2  -1.49
14. Cc1cccc(-n2cnc(C(=O)NNC(=S)Nc3ccccc3)c2)n1  -1.44
15. CC1Cc2ccccc2N1S(=O)(=O)c1ccc(Cl)nc1 (stereo not drawn)  -1.44
16. CCOC(=O)CSc1nnc(CNc2nc(-c3ccccc3)cs2)n1C  -1.31
17. CC1CCCC(C)N1CCCNC(=O)c1cc2c(=O)n(C)c3ccccc3c2n1C (stereo not drawn)  -1.27
18. CCn1c(Cc2cccs2)nnc1SCC(=O)c1ccc(C)cc1  -1.23
19. COc1ccc(/C=C/C(=O)c2ccc(OC)cc2O)cc1  -1.21
20. O=C1CC(Cc2ccc(Cl)cc2)C(=O)N1c1cc(Cl)ccn1 (stereo not drawn)  -1.2
21. O=C(NCC1CCCO1)c1ccccc1-c1nc(-c2ccccc2Cl)no1 (stereo not drawn)  -1.09
22. COc1ccc(N(Cc2ccccc2)S(=O)(=O)c2cccc(C(=O)O)c2)cc1  -1.07
23. O=C(CN1CCN(c2ccc(Cl)cc2)CC1)NCc1cccs1  -1.03
24. S=c1[nH]nc(-c2cc(-c3ccccc3)n[nH]2)n1/N=C/c1c2ccccc2cc2ccccc12  -1.01
25. CCOC(=O)CSc1nc(C)c(Oc2ccc(Cl)cc2Cl)c(=O)[nH]1  -0.98
26. CNC(=O)c1csc(Cc2c(Cl)sc3ccc(Cl)cc23)n1  -0.799
27. Cc1cc(C)c(C)c(S(=O)(=O)N[C@@H](C)C(=O)OC(C)C(=O)NC(N)=O)c1C (stereo partly drawn)  -0.78
28. OCCCNc1nccc(-c2cc(Nc3cccc(Cl)c3)ncn2)n1  -0.723
29. CC(C)C[C@H](CO)Nc1nc(N(C)c2cccc(Cl)c2)c2ncn(C(C)C)c2n1  -0.662
30. Cc1cc(C)nc(SCc2cn3c(C)cc(C)nc3n2)n1  -0.647
31. O=C(c1ccncc1)N1CCN(c2ccc3ccccc3n2)CC1  -0.588
32. c1ccc(Nc2n[nH]nc2-c2ccccc2)cc1  -0.551
33. Nc1ncc(-c2cc3ccccc3oc2=O)s1  -0.488
34. O=C(Nc1ccccc1)N1CCN(Cc2ccccc2)CC1  -0.481
35. CC1CN(c2nc(Nc3ccccc3)nc(N)c2[N+](=O)[O-])CC(C)O1 (stereo not drawn)  -0.457
36. CNC1(c2nnnn2-c2c(C)cccc2C)CCOC(C)(C)C1 (stereo not drawn)  -0.333
37. Cc1ccc(-c2nc(C#N)c(NCCCn3ccnc3)o2)cc1  -0.3
38. Cc1ccccc1-c1nc(C#N)c(NCc2ccco2)o1  -0.237
39. O=C(c1cn(-c2ccccc2)nc1-c1cc2ccccc2oc1=O)N1CCOCC1  -0.172
40. O=C(CS(=O)(=O)c1ccc(C(F)(F)F)cn1)NNC(=O)c1ccccc1  -0.101
41. CC(Nc1nc(N2CCOCC2)nc2ccccc12)c1ccccc1 (stereo not drawn)  -0.0767
42. O=[N+]([O-])C(=c1ccc2c(c1)N1C3=C(CCCC3)CC3CCCCC31N=2)[N+](=O)[O-] (stereo not drawn)  -0.0507
43. [O-][N+]12CCCCC1CCCC2CO (stereo not drawn)  -0.0478
44. Cc1csc(=Nc2ccccc2)n1CCO  0.00145
45. Cc1ccc(N(C(=O)c2sc(C)nc2C)C(C(=O)NC(C)(C)C)c2ccncc2)cc1 (stereo not drawn)  0.0067
46. COc1ccc(C(=O)/C=C/c2ccc(OC3CSC3)cc2)cc1  0.0132
47. CCOCCn1c(-c2ccccc2)nc2ccccc21  0.025
48. O=C(Nc1ccc2nccnc2c1)c1ccco1  0.0364
49. COc1ccc2cc(CCl)c(Cl)nc2c1  0.0416
50. Cn1c(C(=O)NCCCN2CCN(c3cccc(Cl)c3)CC2)cc2c(=O)n(C)c3ccccc3c21  0.0429
51. COCCNc1nc(-c2ccccc2)nc2c1oc1ccccc12  0.0873
52. CN(c1ccccn1)c1ncnc2[nH]ncc12  0.0938
53. Cc1ccc(-c2n[nH]c(=S)n2/N=C/c2cc3c(cc2[N+](=O)[O-])OCO3)cc1  0.106
54. CN(c1ccccc1)c1ccc(/C=c2\s/c(=C(/C#N)C(=O)C(C)(C)C)n(Cc3ccco3)c2=O)cc1  0.174
55. Cc1cc(N2CCN(c3ccc(F)cc3)CC2)n2ncnc2n1  0.197
56. Cc1nnc(C)c2c(C)n(N)c(C)c12  0.198
57. CC(=O)N(OCc1ccc(OC(C)C)c(Cl)c1)C(C)=O  0.219
58. O=C(Nc1cc(C(F)(F)F)ccc1Cl)C(=O)N1CCCCC1  0.245
59. Cc1ccc(-c2cc(C(=O)N3CCc4ccccc4C3)no2)cc1  0.312
60. CC(C)=NN1C(=O)c2ccccc2NC1(C)C  0.347
61. CC(=O)Nc1nc(C)c(-c2csc(Nc3ccc(S(N)(=O)=O)cc3)n2)s1  0.404
62. CC(NC(=O)C(C)(C)C)C(c1cccs1)N1CCN(Cc2ccccc2)CC1 (stereo not drawn)  0.428
63. Cc1ccc(F)cc1NC(=O)N1CCCN(c2ccc(C(F)(F)F)cn2)CC1  0.46
64. CC(=O)NC(=S)Nc1ccc(NC(=S)NC(=O)c2ccc([N+](=O)[O-])cc2)cc1  0.484
65. COC(=O)CNC(=O)c1ccccc1[N+](=O)[O-]  0.532
66. COc1ccc(S(=O)(=O)Nc2cccnc2)c(Cl)c1Cl  0.54
67. O=C(C[n+]1cc(-c2ccc(Cl)c(Cl)c2)n2c1CCC2)c1cccs1  0.636
68. O=C(Nc1ccc2oc(-c3ccc4ccccc4c3)nc2c1)c1cccs1  0.746
69. CCN(CCNC(=O)C1=C(C)C(=O)OC12CCC(C)CC2)c1ccccc1 (stereo not drawn)  0.78
70. Cc1cc(=O)[nH]c2nnnn12  0.843
71. CC(O)c1nc2c(c(=O)n(C)c(=O)n2C)n1C (stereo not drawn)  0.852
72. COc1cc(/C=N/n2c(C)n[nH]c2=S)ccc1OCc1ccccc1  0.899
73. CCOc1ccc(-c2n[nH]c(=S)n2/N=C/c2cc3c(cc2[N+](=O)[O-])OCO3)cc1  0.939
74. COc1ccc(NC(=O)C2=NNC(=O)CC2)cc1S(=O)(=O)N1CCCCC1  1.01
75. CCc1nc2sc3c(Cl)ncnc3c2c2c1CCCC2  1.2
76. O=C(Nc1ccncc1)c1ccccc1[N+](=O)[O-]  1.37
77. CC(=O)Cc1nsc(NC(=O)c2ccc(Cl)cc2Cl)n1  1.49
78. CCOC(=O)C1C(c2ccc(Cl)cc2)NC(=S)NC1(O)C(F)(F)F (stereo not drawn)  1.75
79. S=c1nc(C23CC4CC(CC(C4)C2)C3)nc2sccn12  2.46

`CCOC(=O)C1Sc2[nH]c(=O)sc2C(c2ccc(Cl)cc2)C1C(=O)OCC` (stereo not drawn) was tested, and the B-score of Tl+ flux slope (higher = more flux/activation; lower = inhibition) was -3.93 (active).
With `O=[N+]([O-])c1ccccc1/C=N/n1c(COc2ccccc2)n[nH]c1=S` the B-score of Tl+ flux slope (higher = more flux/activation; lower = inhibition) was 24.3 (active).
`Cc1cs/c(=N\N=C\c2ccc(O)cc2)n1Cc1ccco1` was tested, and the B-score of Tl+ flux slope (higher = more flux/activation; lower = inhibition) was -4.66 (active).
With `O=C(NC(=S)N1CCN(Cc2ccccc2)CC1)c1ccccc1` the B-score of Tl+ flux slope (higher = more flux/activation; lower = inhibition) was 26.6 (active).
For `S=c1[nH]nc(Nc2ccccc2)s1`, the B-score of Tl+ flux slope (higher = more flux/activation; lower = inhibition) was -8.06 (active).
For `O=C(c1cc(-c2ccc(O)cc2)on1)N1CCCc2ccccc21`, the B-score of Tl+ flux slope (higher = more flux/activation; lower = inhibition) was -2.96 (active).
In the case of `O=C(NNc1ccccc1Cl)C(O)(c1cccc(C(F)(F)F)c1)c1cccc(C(F)(F)F)c1`, the B-score of Tl+ flux slope (higher = more flux/activation; lower = inhibition) is reported as 14.9 (active).
`CC(=O)NNC(=O)c1csc(Cc2c(Cl)sc3ccc(Cl)cc23)n1` was tested, and the B-score of Tl+ flux slope (higher = more flux/activation; lower = inhibition) was 13.6 (active).
For `CCn1c(SCC(=O)c2ccc3ccccc3c2)nnc1-c1cccs1`, the B-score of Tl+ flux slope (higher = more flux/activation; lower = inhibition) was -5.11 (active).
For `COc1ccc(NC(=O)c2ccccc2[N+](=O)[O-])cc1OC`, the B-score of Tl+ flux slope (higher = more flux/activation; lower = inhibition) was 4.22 (active).
In the case of `CCOC(=O)CC1C(=O)NCCN1c1nc2c(C)cccn2c(=O)c1/C=C1\SC(=S)N(C(C)CC)C1=O` (stereo not drawn), the B-score of Tl+ flux slope (higher = more flux/activation; lower = inhibition) is reported as “inactive”.
For `Cn1c(C(=O)NCCc2ccsc2)cc2c(=O)n(C)c3ccccc3c21`, the B-score of Tl+ flux slope (higher = more flux/activation; lower = inhibition) was -3.14 (active).
With `COc1ccc(/C=C/C(=O)c2cc(Br)ccc(=O)c2O)cc1` the B-score of Tl+ flux slope (higher = more flux/activation; lower = inhibition) was 22.3 (active).
With `CC(C)n1cnc2c(Nc3cccc(Cl)c3)nc(N(CCO)CCCO)nc21` the B-score of Tl+ flux slope (higher = more flux/activation; lower = inhibition) was -2.56 (active).
`N#Cc1nc(Cc2ccccc2)oc1NCCc1ccccc1` was tested, and the B-score of Tl+ flux slope (higher = more flux/activation; lower = inhibition) was -4.49 (active).
In the case of `O=c1oc2ccccc2cc1-c1cn(-c2ccccc2)c(=S)[nH]1`, the B-score of Tl+ flux slope (higher = more flux/activation; lower = inhibition) is reported as 7.21 (active).
For `CCN(CC)S(=O)(=O)c1cccc(-c2n[nH]c(=S)n2/N=C/c2ccc(C(=O)OC)cc2)c1`, the B-score of Tl+ flux slope (higher = more flux/activation; lower = inhibition) was 2.87 (active).
In the case of `Cn1c(CNc2nc(-c3ccccc3)cs2)nnc1SCC(=O)c1ccccc1`, the B-score of Tl+ flux slope (higher = more flux/activation; lower = inhibition) is reported as -4.57 (active).
`O=C(Nc1ccc2oc(-c3ccccc3F)nc2c1)c1ccco1` was tested, and the B-score of Tl+ flux slope (higher = more flux/activation; lower = inhibition) was -4.45 (active).
